We go through 1 sequence from paper PMC7862700, “An all-to-all approach to the identification of sequence-specific readers for epigenetic DNA modifications on cytosine”.

What all share (experiment): DAPPL (digital affinity profiling via proximity ligation, sequencing); 10 mM Tris-HCl pH 7.5, 50 mM NaCl, 1 mM DTT, 4% glycerol, room temperature, 30 min; GST-TFs on glutathione beads, 16-mer random dsDNA library, 0.1% formaldehyde crosslink after washing; high values mean tight binding
The target of assay [1] is T1, FEV (Homo sapiens, UniProt Q99581 1-238).
T1 sequence: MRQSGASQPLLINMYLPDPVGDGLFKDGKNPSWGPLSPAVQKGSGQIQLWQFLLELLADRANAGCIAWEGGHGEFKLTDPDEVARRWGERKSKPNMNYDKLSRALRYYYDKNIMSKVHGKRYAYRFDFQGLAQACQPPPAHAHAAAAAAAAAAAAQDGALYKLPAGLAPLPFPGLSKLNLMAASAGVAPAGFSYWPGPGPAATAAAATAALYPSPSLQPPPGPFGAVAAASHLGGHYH
The settings on record: protein: recombinant; tags: N-terminal GST; dsDNA, one strand shown. Put shortly: (§1)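 GST fusions of human transcription factors were expressed in yeast and captured with glutathione beads. Once given DNA barcodes and pooled alongside a tag-only sample, they were incubated for 30 min at room temperature with 200 nmole of a random double-stranded 16-mer DNA library in Tris/NaCl/DTT/glycerol buffer, then washed, crosslinked (0.1% formaldehyde), proximity-ligated, PCR-amplified and sequenced on an Illumina NextSeq500. The binding signal of each hexamer is its read frequency for a factor divided by its frequency for the tag-only sample.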

Assay [2] addresses ETV5 (Homo sapiens, UniProt P41161 1-510). The settings on record: protein: recombinant; tags: N-terminal GST; dsDNA, one strand shown. In a few lines:
as §1

Assay [3] deals with HSF1 (Homo sapiens, UniProt Q00613 1-529). Conditions: protein: recombinant; tags: N-terminal GST; chain copies: 3; dsDNA, one strand shown. In a few lines:
as §1

For assay [4], the target named is T2, SPIC (Homo sapiens, UniProt Q8N5J4 1-248).
T2 sequence: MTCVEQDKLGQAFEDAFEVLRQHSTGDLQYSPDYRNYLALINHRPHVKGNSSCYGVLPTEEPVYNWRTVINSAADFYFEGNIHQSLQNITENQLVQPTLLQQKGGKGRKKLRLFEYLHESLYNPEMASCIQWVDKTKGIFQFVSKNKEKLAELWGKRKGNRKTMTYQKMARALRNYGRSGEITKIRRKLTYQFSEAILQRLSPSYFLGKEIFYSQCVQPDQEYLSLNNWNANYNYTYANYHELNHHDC
Conditions: protein: recombinant; tags: N-terminal GST; dsDNA, one strand shown. Put shortly:
as §1

The target of assay [5] is ELF4 (Homo sapiens, UniProt Q99607 1-663). Conditions: protein: recombinant; tags: N-terminal GST; dsDNA, one strand shown. Put shortly: as §1
For assay [6], the target named is T3, ELK4 (Homo sapiens, UniProt P28324-2 1-405).
T3 sequence: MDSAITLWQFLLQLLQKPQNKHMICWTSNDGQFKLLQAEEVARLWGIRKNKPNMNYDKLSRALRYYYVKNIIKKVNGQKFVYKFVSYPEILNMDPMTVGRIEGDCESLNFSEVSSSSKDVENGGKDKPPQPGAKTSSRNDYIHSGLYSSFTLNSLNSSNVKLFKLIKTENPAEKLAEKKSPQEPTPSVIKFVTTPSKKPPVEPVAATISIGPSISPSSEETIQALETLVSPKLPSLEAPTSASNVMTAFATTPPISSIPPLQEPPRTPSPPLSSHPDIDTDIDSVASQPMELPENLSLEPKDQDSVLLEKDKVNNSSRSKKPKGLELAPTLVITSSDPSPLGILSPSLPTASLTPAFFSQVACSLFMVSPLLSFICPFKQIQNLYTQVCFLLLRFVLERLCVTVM
Conditions: protein: recombinant; tags: N-terminal GST; dsDNA, one strand shown. Put shortly:
as §1

The target of assay [7] is T4, ETV2 (Homo sapiens, UniProt O00321 1-342).
T4 sequence: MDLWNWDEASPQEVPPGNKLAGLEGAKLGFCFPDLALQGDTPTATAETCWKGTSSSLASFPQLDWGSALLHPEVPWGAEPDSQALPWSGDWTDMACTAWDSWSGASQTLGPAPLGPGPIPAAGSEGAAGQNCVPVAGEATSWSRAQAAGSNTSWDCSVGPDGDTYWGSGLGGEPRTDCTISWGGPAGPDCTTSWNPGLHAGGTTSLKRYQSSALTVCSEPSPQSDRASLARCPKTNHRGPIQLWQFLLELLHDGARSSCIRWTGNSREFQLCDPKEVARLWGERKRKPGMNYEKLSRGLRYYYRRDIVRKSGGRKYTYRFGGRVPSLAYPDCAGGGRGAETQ
Conditions: protein: recombinant; tags: N-terminal GST; dsDNA, one strand shown. Put shortly:
as §1

Assay [8] has as its target T5, ELF3 (Homo sapiens, UniProt P78545 1-371).
T5 sequence: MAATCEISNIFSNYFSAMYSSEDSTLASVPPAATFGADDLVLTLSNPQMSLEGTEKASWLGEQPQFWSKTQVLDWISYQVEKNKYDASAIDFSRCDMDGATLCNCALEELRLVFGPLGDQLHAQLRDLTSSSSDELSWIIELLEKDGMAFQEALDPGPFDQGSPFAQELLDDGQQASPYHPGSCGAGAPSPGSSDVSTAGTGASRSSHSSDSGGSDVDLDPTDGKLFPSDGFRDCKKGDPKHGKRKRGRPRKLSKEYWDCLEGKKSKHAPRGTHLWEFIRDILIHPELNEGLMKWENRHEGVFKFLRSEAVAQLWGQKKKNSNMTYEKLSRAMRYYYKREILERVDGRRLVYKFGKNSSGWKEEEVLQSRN
Conditions: protein: recombinant; tags: N-terminal GST; dsDNA, one strand shown. In a few lines: as §1

In assay [9] the target is CRX (Homo sapiens, UniProt O43186 1-299). The settings on record: protein: recombinant; tags: N-terminal GST; dsDNA, one strand shown. Put shortly: as §1
Assay [10] has as its target ETV1 (Homo sapiens, UniProt P50549 1-477). The settings on record: protein: recombinant; tags: N-terminal GST; dsDNA, one strand shown. Put shortly: as §1
For assay [11], the target named is T6, ERF (Homo sapiens, UniProt P50548 1-548).
T6 sequence: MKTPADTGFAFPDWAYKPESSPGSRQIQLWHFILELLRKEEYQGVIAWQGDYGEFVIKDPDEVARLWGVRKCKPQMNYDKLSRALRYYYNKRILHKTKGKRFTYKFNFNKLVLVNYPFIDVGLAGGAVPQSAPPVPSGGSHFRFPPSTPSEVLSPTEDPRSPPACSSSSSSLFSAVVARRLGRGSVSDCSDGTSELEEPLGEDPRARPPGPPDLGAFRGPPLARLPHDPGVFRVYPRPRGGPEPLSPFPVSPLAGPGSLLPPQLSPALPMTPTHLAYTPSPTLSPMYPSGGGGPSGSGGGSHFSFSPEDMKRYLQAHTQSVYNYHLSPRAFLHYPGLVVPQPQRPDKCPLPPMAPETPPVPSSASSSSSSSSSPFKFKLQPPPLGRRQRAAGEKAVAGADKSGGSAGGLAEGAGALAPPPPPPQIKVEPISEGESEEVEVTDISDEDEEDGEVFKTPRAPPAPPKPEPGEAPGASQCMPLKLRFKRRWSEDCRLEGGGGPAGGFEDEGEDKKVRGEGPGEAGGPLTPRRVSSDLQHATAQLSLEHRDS
The settings on record: protein: recombinant; tags: N-terminal GST; dsDNA, one strand shown. Put shortly: as §1

The target in assay [12] is T7, ETV3L (Homo sapiens, UniProt Q6ZN32 1-361).
T7 sequence: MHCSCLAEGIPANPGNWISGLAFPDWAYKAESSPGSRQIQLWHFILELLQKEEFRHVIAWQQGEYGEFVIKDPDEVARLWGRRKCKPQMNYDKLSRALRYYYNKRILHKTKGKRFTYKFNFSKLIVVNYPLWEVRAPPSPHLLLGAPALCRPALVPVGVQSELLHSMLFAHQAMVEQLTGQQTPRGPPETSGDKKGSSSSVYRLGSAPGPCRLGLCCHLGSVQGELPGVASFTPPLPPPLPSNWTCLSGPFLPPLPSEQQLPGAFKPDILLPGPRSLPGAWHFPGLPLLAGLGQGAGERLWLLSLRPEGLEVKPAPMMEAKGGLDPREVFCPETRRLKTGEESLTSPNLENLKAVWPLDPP
Conditions: protein: recombinant; tags: N-terminal GST; dsDNA, one strand shown. In a few lines: as §1

The target in assay [13] is T8, ETS2 (Homo sapiens, UniProt P15036 1-469).
T8 sequence: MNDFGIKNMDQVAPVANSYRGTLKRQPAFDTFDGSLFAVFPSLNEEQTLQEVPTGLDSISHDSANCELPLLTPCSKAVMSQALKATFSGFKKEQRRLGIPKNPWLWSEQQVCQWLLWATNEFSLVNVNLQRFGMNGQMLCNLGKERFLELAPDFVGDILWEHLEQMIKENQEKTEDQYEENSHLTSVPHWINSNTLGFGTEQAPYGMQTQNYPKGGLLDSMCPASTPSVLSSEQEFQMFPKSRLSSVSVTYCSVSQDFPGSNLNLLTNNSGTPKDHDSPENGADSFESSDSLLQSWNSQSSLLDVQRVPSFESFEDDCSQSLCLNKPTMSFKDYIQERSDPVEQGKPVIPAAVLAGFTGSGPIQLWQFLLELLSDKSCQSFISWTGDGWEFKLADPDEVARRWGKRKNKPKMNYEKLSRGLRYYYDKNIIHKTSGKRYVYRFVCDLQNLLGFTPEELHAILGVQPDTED
The settings on record: protein: recombinant; tags: N-terminal GST; dsDNA, one strand shown. Put shortly: as §1

The target of assay [14] is T9, SPDEF (Homo sapiens, UniProt O95238 1-335).
T9 sequence: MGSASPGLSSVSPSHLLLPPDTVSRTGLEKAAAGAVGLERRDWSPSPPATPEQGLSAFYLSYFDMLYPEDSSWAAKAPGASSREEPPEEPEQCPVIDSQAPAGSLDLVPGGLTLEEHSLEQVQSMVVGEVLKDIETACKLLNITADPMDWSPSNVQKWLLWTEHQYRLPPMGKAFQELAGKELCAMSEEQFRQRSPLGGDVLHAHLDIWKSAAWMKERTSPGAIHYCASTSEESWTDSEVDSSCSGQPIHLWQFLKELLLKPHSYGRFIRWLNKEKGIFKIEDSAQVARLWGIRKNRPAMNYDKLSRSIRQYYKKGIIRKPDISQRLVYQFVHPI
Conditions: protein: recombinant; tags: N-terminal GST; dsDNA, one strand shown. In a few lines:
as §1

Assay [15] addresses T10, ETV7 (Homo sapiens, UniProt Q9Y603 1-341).
T10 sequence: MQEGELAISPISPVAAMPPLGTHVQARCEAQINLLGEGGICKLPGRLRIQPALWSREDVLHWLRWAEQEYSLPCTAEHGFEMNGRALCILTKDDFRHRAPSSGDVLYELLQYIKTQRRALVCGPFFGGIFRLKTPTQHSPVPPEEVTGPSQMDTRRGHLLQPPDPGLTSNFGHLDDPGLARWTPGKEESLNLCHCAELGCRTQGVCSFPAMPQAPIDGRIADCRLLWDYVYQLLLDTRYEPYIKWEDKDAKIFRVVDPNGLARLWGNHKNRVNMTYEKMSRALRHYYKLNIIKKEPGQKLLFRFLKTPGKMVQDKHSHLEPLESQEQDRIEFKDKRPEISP
The settings on record: protein: recombinant; tags: N-terminal GST; dsDNA, one strand shown. In a few lines:
as §1

For assay [16], the target named is T11, ELF5 (Homo sapiens, UniProt Q9UKW6-2 1-255).
T11 sequence: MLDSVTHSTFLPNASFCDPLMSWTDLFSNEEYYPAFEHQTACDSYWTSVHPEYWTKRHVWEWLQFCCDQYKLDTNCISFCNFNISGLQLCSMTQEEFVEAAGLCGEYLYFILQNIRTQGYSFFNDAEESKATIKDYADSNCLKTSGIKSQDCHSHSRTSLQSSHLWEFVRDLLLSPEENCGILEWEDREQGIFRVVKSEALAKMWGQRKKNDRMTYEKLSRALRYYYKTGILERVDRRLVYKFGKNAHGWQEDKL
The settings on record: protein: recombinant; tags: N-terminal GST; dsDNA, one strand shown. In a few lines:
as §1

Assay [17] concerns the target T12, ETV3 (Homo sapiens, UniProt P41162-2 1-143).
T12 sequence: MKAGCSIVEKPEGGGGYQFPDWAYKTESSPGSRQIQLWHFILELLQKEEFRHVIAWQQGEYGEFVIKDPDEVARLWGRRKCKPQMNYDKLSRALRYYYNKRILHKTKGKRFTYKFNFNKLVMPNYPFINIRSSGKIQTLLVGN
Conditions: protein: recombinant; tags: N-terminal GST; dsDNA, one strand shown. Put shortly: as §1

The target in assay [18] is ETV6 (Homo sapiens, UniProt P41212 1-452). The settings on record: protein: recombinant; tags: N-terminal GST; dsDNA, one strand shown. In a few lines:
as §1

ETV5, sequence (P41161 whole entry): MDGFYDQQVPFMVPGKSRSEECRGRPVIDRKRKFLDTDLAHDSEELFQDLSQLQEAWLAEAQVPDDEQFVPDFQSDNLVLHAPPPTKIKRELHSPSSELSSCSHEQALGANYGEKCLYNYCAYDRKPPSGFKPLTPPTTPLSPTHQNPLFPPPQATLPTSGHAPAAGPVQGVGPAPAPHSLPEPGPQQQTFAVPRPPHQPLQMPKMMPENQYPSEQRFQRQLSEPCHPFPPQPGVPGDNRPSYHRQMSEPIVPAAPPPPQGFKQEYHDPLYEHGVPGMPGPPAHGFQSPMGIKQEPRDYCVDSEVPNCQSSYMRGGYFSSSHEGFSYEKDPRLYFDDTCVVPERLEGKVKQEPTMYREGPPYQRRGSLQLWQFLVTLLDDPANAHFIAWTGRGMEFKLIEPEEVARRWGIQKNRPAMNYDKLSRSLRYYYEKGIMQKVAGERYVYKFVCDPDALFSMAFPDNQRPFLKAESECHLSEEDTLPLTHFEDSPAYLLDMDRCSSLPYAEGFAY
ELF4, sequence (Q99607 whole entry): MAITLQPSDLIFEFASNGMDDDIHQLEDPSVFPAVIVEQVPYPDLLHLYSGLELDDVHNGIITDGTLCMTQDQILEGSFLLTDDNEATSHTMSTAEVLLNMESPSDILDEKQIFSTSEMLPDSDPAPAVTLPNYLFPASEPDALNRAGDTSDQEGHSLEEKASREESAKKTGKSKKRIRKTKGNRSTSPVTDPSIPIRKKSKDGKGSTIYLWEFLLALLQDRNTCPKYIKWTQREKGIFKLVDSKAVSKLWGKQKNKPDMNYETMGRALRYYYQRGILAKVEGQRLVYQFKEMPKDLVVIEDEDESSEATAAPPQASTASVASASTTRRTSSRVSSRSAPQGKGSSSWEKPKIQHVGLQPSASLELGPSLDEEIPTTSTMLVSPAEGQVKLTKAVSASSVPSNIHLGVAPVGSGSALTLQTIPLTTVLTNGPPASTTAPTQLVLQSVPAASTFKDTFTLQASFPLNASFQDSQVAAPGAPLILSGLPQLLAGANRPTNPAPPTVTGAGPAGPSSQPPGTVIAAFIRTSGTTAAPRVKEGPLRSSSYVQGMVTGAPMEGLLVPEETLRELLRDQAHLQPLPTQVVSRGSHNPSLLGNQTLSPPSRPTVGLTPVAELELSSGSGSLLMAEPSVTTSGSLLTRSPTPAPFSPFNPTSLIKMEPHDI
ETV1, sequence (P50549 whole entry): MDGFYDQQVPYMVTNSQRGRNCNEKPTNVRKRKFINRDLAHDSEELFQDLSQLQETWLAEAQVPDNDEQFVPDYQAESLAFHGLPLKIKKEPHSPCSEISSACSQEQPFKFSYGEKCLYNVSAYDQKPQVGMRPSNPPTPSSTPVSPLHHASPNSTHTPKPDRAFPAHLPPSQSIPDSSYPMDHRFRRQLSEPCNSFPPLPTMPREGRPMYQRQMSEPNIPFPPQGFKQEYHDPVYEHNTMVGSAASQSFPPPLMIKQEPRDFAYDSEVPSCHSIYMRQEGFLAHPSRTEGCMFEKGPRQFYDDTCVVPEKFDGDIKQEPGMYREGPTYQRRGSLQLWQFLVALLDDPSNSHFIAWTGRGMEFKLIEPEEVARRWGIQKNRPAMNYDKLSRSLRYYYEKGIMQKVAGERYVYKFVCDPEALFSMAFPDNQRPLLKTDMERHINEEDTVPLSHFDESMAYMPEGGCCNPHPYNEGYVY
CRX, sequence (O43186 whole entry): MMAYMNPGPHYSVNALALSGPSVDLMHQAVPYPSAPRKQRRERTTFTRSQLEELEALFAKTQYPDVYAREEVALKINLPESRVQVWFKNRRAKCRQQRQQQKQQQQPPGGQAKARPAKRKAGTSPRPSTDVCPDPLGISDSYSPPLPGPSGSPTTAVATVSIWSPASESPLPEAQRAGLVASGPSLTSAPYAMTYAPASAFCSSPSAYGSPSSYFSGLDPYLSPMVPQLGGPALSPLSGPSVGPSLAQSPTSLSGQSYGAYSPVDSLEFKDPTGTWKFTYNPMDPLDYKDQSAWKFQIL
HSF1, sequence (Q00613 whole entry): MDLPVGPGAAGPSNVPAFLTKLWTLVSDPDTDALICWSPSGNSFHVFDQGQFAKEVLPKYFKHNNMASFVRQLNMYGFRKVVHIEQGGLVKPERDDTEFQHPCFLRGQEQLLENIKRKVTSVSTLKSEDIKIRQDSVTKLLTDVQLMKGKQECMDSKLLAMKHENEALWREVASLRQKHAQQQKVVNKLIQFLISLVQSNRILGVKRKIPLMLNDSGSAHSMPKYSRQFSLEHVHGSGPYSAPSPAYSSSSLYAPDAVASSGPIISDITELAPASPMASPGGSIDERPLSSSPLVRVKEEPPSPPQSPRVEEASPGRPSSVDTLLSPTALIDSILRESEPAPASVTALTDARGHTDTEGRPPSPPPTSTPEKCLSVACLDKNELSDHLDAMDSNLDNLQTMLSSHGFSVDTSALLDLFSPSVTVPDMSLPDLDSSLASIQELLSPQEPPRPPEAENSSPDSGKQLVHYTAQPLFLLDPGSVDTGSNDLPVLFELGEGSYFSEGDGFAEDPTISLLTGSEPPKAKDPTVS
ETV6, sequence (P41212 whole entry): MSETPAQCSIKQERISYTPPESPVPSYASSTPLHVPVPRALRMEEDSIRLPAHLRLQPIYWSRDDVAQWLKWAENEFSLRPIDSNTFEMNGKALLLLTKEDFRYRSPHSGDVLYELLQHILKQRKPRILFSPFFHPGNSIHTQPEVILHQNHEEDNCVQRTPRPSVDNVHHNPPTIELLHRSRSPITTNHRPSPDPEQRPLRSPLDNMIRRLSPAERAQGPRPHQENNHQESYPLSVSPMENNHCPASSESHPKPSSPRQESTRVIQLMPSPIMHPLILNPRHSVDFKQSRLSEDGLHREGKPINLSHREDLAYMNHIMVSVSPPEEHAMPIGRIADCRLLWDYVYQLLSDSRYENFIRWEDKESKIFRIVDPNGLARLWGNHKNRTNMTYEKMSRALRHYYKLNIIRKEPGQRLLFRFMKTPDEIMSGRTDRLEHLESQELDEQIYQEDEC

As to ATACCC, the binding signal is 1.17 fold enrichment (6-mer frequency, TF over GST control) in assay [1]; 1.16 fold enrichment (6-mer frequency, TF over GST control) in assay [2]; 1 fold enrichment (6-mer frequency, TF over GST control) in assay [3]; 1.2 fold enrichment (6-mer frequency, TF over GST control) in assay [4]; 1.13 fold enrichment (6-mer frequency, TF over GST control) in assay [5]; 1.16 fold enrichment (6-mer frequency, TF over GST control) in [6]. The binding signal was 1.24 fold enrichment (6-mer frequency, TF over GST control) in [7]; 1.16 fold enrichment (6-mer frequency, TF over GST control) in [8]; 1.2 fold enrichment (6-mer frequency, TF over GST control) in [9]; 1.23 fold enrichment (6-mer frequency, TF over GST control) in assay [10]; 1.14 fold enrichment (6-mer frequency, TF over GST control) in assay [11]; 1.18 fold enrichment (6-mer frequency, TF over GST control) in assay [12]. The binding signal in assay [13] is 1.24 fold enrichment (6-mer frequency, TF over GST control); in assay [14] it was 1.27 fold enrichment (6-mer frequency, TF over GST control); in assay [15], 1.18 fold enrichment (6-mer frequency, TF over GST control); in assay [16], 1.18 fold enrichment (6-mer frequency, TF over GST control); in [17], 1.18 fold enrichment (6-mer frequency, TF over GST control); in assay [18], 1.09 fold enrichment (6-mer frequency, TF over GST control).
